Results reported in the supplement of paper PMC6555819.

Experiments:
Test in all cases: PBM binding z-score (relative to random genomic background probes); higher = stronger binding; sequences stand for … in GC…GCGATTGACAGCGTAGAATGAAGG
[1] = tested on: FXR:RXRa (NR concentration 270 nM, RXRa partner concentration 90 nM)
In short: (§1)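 Probes were double-stranded and carried 34-nt variable regions with direct-repeat seeds, single-nucleotide variants, half-site ablations and random human genomic background sequences, printed on custom Agilent 4×180K protein-binding microarrays. Arrays were incubated 1 h with ligand-free nuclear receptor dimers in PBS pH 7.4, 2% milk, 0.02% Triton X-100, 1 mM DTT, 0.2 mg/mL BSA and 0.4 mg/ml salmon testes DNA. Antibodies against each partner (one per run) detected binding, and scanned fluorescence was regression-normalized. Binding z-scores use the random background probes as reference.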

[2] = tested on: LXRa:RXRa (NR concentration 270 nM, RXRa partner concentration 90 nM)
In short: as §1

[3] = tested on: LXRa homodimer (NR concentration 270 nM)
In short: as §1

[4] = tested on: LXRb:RXRa (NR concentration 270 nM, RXRa partner concentration 90 nM)
In short: as §1

[5] = tested on: LXRb homodimer (NR concentration 270 nM)
In short: as §1

[6] = tested on: PPARa:RXRa (NR concentration 270 nM, RXRa partner concentration 90 nM)
In short: as §1

[7] = tested on: PPARg:RXRa (NR concentration 180 nM, RXRa partner concentration 90 nM)
In short: as §1

[8] = tested on: PPARg:RXRa 270nM:90nM, anti-RXR (NR concentration 270 nM, RXRa partner concentration 90 nM)
In short: as §1

[9] = tested on: PPARg:RXRa 30nM:10nM, anti-RXR (NR concentration 30 nM, RXRa partner concentration 10 nM)
In short: as §1

[10] = tested on: PPARg:RXRa 90nM:30nM, anti-RXR (NR concentration 90 nM, RXRa partner concentration 30 nM)
In short: as §1

[11] = tested on: PPARg:RXRa DBDmut IVT, anti-RXR (DBD mutation: RXRa K156A/R161A, NR concentration 270 nM, RXRa partner concentration 90 nM)
In short: as §1

[12] = tested on: PPARg:RXRa IVT, anti-PPARg (NR concentration 270 nM, RXRa partner concentration 90 nM)
In short: as §1

[13] = tested on: PPARg DBDmut:RXRa IVT, anti-PPARg (DBD mutation: PPARg1 K132A/R137A, NR concentration 270 nM, RXRa partner concentration 90 nM)
In short: as §1

[14] = tested on: PPARg DBDmut IVT, anti-PPARg (DBD mutation: PPARg1 K132A/R137A, NR concentration 270 nM)
In short: as §1

[15] = tested on: PPARg homodimer (NR concentration 180 nM)
In short: as §1

[16] = tested on: PXR:RXRa (NR concentration 270 nM, RXRa partner concentration 90 nM)
In short: as §1

[17] = tested on: PXR homodimer (NR concentration 270 nM)
In short: as §1

[18] = tested on: RARa:RXR (NR concentration 270 nM, RXRa partner concentration 90 nM)
In short: as §1

[19] = tested on: RARa homodimer (NR concentration 270 nM)
In short: as §1

[20] = tested on: RARb:RXRa (NR concentration 270 nM, RXRa partner concentration 90 nM)
In short: as §1

Sequence	PBM binding z-score [1]	PBM binding z-score [2]	PBM binding z-score [3]	PBM binding z-score [4]	PBM binding z-score [5]	PBM binding z-score [6]	PBM binding z-score [7]	PBM binding z-score [8]	PBM binding z-score [9]	PBM binding z-score [10]	PBM binding z-score [11]	PBM binding z-score [12]	PBM binding z-score [13]	PBM binding z-score [14]	PBM binding z-score [15]	PBM binding z-score [16]	PBM binding z-score [17]	PBM binding z-score [18]	PBM binding z-score [19]	PBM binding z-score [20]
TCGTGTAGGTTAGGGGCATTCAGAATGGCGTCGA	1.04	0.994	0.245	1.63	0.909	1.6	0.371	1.78	2.01	2.06	1.79	1.06	0.425	0.917	1.52	0.802	0.406	1.03	0.812	1.47
CGAACTAGGTCAAGGATAGTGAATCTCCGCACGC	3.06	1.9	0.0332	1.36	-0.0688	4.56	7.74	6.47	4.24	6.39	8.31	8.31	3.8	1.33	2.41	0.863	-0.425	1.96	0.921	3.73
CGAACTAGGTCATCCAGGACAGTGGATACATTGA	4.72	2.32	0.245	1.99	0.307	4.9	7.83	5.84	4.33	5.96	7.91	7.98	1.6	0.738	2.41	1.89	1.23	2.52	1.24	4.03
CCGAGTAGGGTATGGGGCATTCAGGCAACGGTGA	-0.164	-0.318	-0.305	0.261	-0.00353	1.14	2.09	3.6	1.5	3.18	0.659	1.58	-0.658	-0.796	0.951	-0.379	-0.14	-0.154	0.135	0.278
TGAATGCGGTTATAAGATCAGGGAACGTTGCAAA	-0.202	-0.262	-0.342	-0.407	-0.259	-0.272	-0.0336	0.0368	0.119	-0.242	-1.13	0.042	0.512	0.235	0.329	-0.103	0.0437	-0.0387	-0.0517	0.025
CCTCGGAGTACAACAGGAGGTCAGAGCTGCCAGA	0.85	1.93	1.79	1.35	-0.438	1.92	0.371	0.479	-0.324	-0.0827	0.161	0.257	-0.9	-1.14	1.18	2.19	0.607	2.23	0.843	2.06
AGTCTAAGTTCATCTAGGTAACGTAAGATATGCT	4.07	4.07	1.92	2.09	0.539	3.17	1.72	2.24	0.691	1.31	0.694	2.11	1.22	1.39	1.48	4.78	8.13	2.24	0.123	3.55
TGTCAAAGTTCAAAGGGAACGTAAGTATCCACAC	7.11	6.18	3.96	4.16	1.68	5.06	8.1	7.17	5.31	7.11	-0.458	3.95	2.37	1.56	4.11	4.92	4.8	4.2	1.6	4.93
ACAGACAGGTGAGTGAAAGTAACTCAGCTGGACG	0.0251	0.239	-0.514	-0.461	-0.641	-0.0542	0.742	-0.29	-0.67	-0.542	0.546	0.438	-0.222	0.175	-1.05	-0.413	-0.648	0.2	-0.554	0.304
CGTACTGGGCCAAAAAGGTCATTGATGCCGATAA	3.72	4.43	2.93	4.25	0.293	4.69	3.65	4.22	1.71	3.72	4.13	3.76	-0.0861	-0.32	3.08	4.6	3.5	4.94	1.6	3.87
TCGGACAGGTGAAGGTAACTCAGGTACGCAGTCG	0.451	1.52	0.174	0.636	-0.839	0.988	0.599	1.57	2.75	1.87	2.03	1.01	-0.211	-0.574	0.536	0.407	0.228	0.44	0.257	1.45
CCTAGTTGGTCAGGAGGTCACAGACCGGATATGA	4.08	3.46	1.53	3.38	0.251	4.41	3.79	4.28	1.81	3.37	1.33	3.88	0.154	0.248	3.25	4.28	1.01	4.9	1.4	3.79
TGTCAAAGTTCAAAGCTAACGTAAGTATCCACAC	6.52	6.15	3.83	4.14	1.86	5.22	7.92	7.25	4.27	7.06	0.771	3.82	1.34	1.18	2.01	4.29	3.01	3.5	1.14	5.04
ACTAGTTGGTCAGCTGAGGTCACCCACAATTCGG	3.88	3.1	2.1	3.2	0.552	3.63	1.42	2.6	0.58	2.01	1.12	2.73	0.761	0.737	3.43	5.45	1.71	4.87	1.52	3.58
